Laboratory results as given in PubChem BioAssay AID743157 (Broad Institute, 2013).
The source made the active and inactive calls.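 The calls were made as follows: active = cell killing, with a fitted active concentration at or below twice the top valid dose tested; inconclusive = flat fit with 30 to 70 percent signal loss, or poor fit; inactive = effect in the rising direction, plus the rest.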

Experiment: A549 cell cytotoxicity, dose response, cytotoxicity control, CellTiter-Glo luminescence, dry powder, set 4 (AID 743157)
Details: A549 viability, CellTiter-Glo ATP luminescence, 72 h; series mostly up to 50 µM; activity change, negative = cytotoxicity: at the top concentration

SMILES	activity change, negative = cytotoxicity	outcome
Cc1c(C(=O)O)sc2nc(/C=C/c3cccc(=O)[nH]3)[nH]c(=O)c12	-1.12% (inactive)	–
Cc1c(C(=O)O)sc2nc(/C=C/c3cccc(OC(F)(F)F)c3)[nH]c(=O)c12	-1.89% (inactive)	–
Cc1c(C(=O)O)sc2nc(/C=C/c3ccc4ccccc4c3)[nH]c(=O)c12	3.4% (inactive)	–
Cc1c(C(=O)O)sc2nc(/C=C/c3cccnc3)[nH]c(=O)c12	-5.2% (inactive)	–
Cc1c(C(=O)O)sc2nc(/C=C/c3cccc([N+](=O)[O-])c3)[nH]c(=O)c12	-5.5% (inactive)	–
Cc1c(C(=O)O)sc2nc(/C=C/c3ccccc3O)[nH]c(=O)c12	-4.23% (inactive)	–
Cc1c(C(=O)O)sc2nc(CCc3cccc(O)c3)[nH]c(=O)c12	13.1% (inactive)	–
Cc1c(C(=O)O)sc2nc(/C=C/c3ccc4[nH]ccc4c3)[nH]c(=O)c12	0.34% (inactive)	–
Cc1c(C(=O)O)sc2nc(/C=C/c3cc4ccccc4cn3)[nH]c(=O)c12	12.1% (inactive)	–
Cc1c(C(=O)O)sc2nc(/C=C/c3cccc(F)c3)[nH]c(=O)c12	4.97% (inactive)	–
COc1cccc(/C=C/c2nc3sc(C(=O)O)c(C)c3c(=O)[nH]2)c1	-9.5% (inactive)	–
Cc1c(C(=O)O)sc2nc(/C=C/c3ccncc3)[nH]c(=O)c12	8.31% (inactive)	–
Cc1c(C(=O)O)sc2nc(/C=C/c3cnc4ccccc4c3)[nH]c(=O)c12	-0.773% (inactive)	–
Cc1c(C(=O)O)sc2nc(/C=C/c3cccc(C(=O)O)c3)[nH]c(=O)c12	6.57% (inactive)	–
Cc1c(C(=O)O)sc2nc(/C=C/c3ccc4cc[nH]c4c3)[nH]c(=O)c12	-3.79% (inactive)	–
Cc1c(C(=O)O)sc2nc(/C=C/c3ccc4[nH]ccc4n3)[nH]c(=O)c12	6.14% [at 12 µM] (inactive)	–
Cc1c(C(=O)O)sc2nc(/C=C/c3cccc(O)c3)[nH]c(=O)c12	–	inactive
Cc1c(C(=O)O)sc2nc(/C=C/c3cccc(N4CCOCC4)n3)[nH]c(=O)c12	6.58% (inactive)	–
Cc1c(C(=O)O)sc2nc(/C=C/c3cccc(C(F)(F)F)c3)[nH]c(=O)c12	-8.26% (inactive)	–
Cc1c(C(=O)O)sc2nc(/C=C/c3ccc(O)cn3)[nH]c(=O)c12	4.16% [at 1.2 µM] (inactive)	–
Cc1c(C(=O)O)sc2nc(/C=C/c3cccc(N)c3)[nH]c(=O)c12	-1.1% (inactive)	–
Cc1c(C(=O)O)sc2nc(/C=C/C=C/c3ccccc3)[nH]c(=O)c12	11.2% (inactive)	–
Cc1c(C(=O)O)sc2nc(/C=C/C3CC3)[nH]c(=O)c12	9.01% (inactive)	–
Cc1c(C(=O)O)sc2nc(/C=C/c3ccnc4ccccc34)[nH]c(=O)c12	-1.47% (inactive)	–
Cc1c(C(=O)O)sc2nc(/C=C/c3ccc(N)nc3)[nH]c(=O)c12	-0.971% (inactive)	–
Cc1c(C(=O)O)sc2nc(/C=C/c3ccccc3)[nH]c(=O)c12	-3.23% (inactive)	–
Cc1c(C(=O)O)sc2nc(/C=C/c3cccc(C(N)=O)c3)[nH]c(=O)c12	1.96% (inactive)	–
Cc1c(C(=O)O)sc2nc(/C=C/c3cccnc3N)[nH]c(=O)c12	-7.98% [at 12 µM] (inactive)	–
Cc1c(C(=O)O)sc2nc(/C=C/c3ccccn3)[nH]c(=O)c12	-3.16% (inactive)	–
Cc1c(C(=O)O)sc2nc(/C=C/c3cccc(N4CCNCC4)c3)[nH]c(=O)c12	-8.12% (inactive)	–
